Measured values as given in the supplement of paper PMC11732987, “Enantioselective OTUD7B fragment discovery through chemoproteomics screening and high-throughput optimisation” (Communications Chemistry, 2025).
Unmarked numbers belong to inactive results.

Assays:
Experiment in all cases: log2 ratio of Biotin-Ahx-Ub-VS probe labelling (fragment/DMSO); higher = less target engagement (more negative = stronger competition), active = hit call of the paper (q ≤ 0.05, log2 ratio ≤ -1)
Conditions in all cases: compound concentration: 200 uM; treatment time: 3 h
OTUD6B = biological target: T1, OTUD6B (UniProt Q8N6M0)
T1 sequence (whole entry): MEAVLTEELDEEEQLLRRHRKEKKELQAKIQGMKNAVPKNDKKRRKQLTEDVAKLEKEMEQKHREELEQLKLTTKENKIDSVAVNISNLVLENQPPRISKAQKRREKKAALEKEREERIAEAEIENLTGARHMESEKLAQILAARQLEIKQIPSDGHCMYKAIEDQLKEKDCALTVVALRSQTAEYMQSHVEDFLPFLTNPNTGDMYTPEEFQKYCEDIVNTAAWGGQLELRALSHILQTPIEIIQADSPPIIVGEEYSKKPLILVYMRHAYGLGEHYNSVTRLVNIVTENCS
How it was run: (§1)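 HEK293T lysate in Tris/CHAPS/IGEPAL buffer with protease inhibitors (495 µg per sample) was given fragment at 200 µM or vehicle for 3 h, in triplicate. It then received Biotin-Ahx-Ub-VS at 0.5 µM final for 1 h. Labelled DUBs were NeutrAvidin-enriched, digested with LysC and trypsin, and run by diaPASEF LC-MS/MS. Values are average log2 fragment/vehicle ratios by unpaired t-test on global-median-normalised Spectronaut quantities of proteins with ≥2 unique peptides.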

OTUD7B = biological target: T2, OTUD7B (UniProt Q6GQQ9)
T2 sequence (whole entry): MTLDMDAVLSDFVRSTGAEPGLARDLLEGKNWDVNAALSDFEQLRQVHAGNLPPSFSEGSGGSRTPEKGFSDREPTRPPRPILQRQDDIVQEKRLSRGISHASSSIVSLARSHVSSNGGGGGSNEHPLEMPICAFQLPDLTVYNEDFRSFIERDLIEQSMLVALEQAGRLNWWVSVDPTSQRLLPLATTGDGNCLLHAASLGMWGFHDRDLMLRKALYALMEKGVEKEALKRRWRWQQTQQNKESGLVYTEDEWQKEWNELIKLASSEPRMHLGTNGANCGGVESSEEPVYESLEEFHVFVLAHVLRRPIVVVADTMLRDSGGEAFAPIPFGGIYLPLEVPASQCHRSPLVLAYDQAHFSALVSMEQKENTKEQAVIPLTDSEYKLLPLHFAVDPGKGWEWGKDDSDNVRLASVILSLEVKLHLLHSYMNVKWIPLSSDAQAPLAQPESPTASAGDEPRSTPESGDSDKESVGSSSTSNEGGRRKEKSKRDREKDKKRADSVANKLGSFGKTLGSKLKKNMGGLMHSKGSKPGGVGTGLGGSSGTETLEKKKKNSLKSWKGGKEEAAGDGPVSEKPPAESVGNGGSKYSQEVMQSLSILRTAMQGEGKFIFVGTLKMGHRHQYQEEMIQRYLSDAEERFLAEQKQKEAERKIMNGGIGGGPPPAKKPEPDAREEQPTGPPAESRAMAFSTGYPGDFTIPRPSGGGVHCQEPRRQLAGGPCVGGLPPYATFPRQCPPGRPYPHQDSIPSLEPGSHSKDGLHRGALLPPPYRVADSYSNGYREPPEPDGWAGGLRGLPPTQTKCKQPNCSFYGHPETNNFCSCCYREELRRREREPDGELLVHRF
How it was run: as §1

PRPF8 = PRPF8 (UniProt Q6P2Q9)
How it was run: as §1

PSMD7 = biological target: T3, PSMD7 (UniProt P51665)
T3 sequence (whole entry): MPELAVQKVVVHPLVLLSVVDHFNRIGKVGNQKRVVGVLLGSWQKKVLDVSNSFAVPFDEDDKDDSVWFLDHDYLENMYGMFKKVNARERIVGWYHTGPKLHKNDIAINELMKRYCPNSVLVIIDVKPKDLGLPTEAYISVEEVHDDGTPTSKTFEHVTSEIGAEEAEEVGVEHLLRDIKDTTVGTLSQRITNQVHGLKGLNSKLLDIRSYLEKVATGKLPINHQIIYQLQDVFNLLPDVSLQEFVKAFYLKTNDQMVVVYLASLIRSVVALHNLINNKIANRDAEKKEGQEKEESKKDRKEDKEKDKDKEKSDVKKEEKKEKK
How it was run: as §1

UCHL1 = UCHL1 (UniProt P09936)
How it was run: as §1

UCHL3 = biological target: T4, UCHL3 (UniProt P15374)
T4 sequence (whole entry): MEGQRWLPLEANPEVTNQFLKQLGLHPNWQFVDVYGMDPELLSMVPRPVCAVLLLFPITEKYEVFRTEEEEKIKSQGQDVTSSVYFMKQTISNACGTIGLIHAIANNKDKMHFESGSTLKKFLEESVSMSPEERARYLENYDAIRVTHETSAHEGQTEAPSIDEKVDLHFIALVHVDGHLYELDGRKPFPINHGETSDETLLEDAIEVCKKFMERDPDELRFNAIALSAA
How it was run: as §1

UCHL5 = biological target: T5, UCHL5 (UniProt Q9Y5K5)
T5 sequence (whole entry): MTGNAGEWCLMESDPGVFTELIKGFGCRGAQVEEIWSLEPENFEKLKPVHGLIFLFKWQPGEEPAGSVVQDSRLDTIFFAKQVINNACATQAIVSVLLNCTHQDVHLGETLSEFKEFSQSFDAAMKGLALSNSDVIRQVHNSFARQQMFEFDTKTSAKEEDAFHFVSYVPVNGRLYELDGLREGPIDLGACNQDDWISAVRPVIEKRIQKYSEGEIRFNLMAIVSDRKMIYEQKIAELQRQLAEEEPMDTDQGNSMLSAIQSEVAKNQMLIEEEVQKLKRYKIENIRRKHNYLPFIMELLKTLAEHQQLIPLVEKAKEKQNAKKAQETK
How it was run: as §1

USP10 = USP10 (UniProt Q14694)
How it was run: as §1

USP15 = biological target: T6, USP15 (UniProt Q9Y4E8)
T6 sequence (whole entry): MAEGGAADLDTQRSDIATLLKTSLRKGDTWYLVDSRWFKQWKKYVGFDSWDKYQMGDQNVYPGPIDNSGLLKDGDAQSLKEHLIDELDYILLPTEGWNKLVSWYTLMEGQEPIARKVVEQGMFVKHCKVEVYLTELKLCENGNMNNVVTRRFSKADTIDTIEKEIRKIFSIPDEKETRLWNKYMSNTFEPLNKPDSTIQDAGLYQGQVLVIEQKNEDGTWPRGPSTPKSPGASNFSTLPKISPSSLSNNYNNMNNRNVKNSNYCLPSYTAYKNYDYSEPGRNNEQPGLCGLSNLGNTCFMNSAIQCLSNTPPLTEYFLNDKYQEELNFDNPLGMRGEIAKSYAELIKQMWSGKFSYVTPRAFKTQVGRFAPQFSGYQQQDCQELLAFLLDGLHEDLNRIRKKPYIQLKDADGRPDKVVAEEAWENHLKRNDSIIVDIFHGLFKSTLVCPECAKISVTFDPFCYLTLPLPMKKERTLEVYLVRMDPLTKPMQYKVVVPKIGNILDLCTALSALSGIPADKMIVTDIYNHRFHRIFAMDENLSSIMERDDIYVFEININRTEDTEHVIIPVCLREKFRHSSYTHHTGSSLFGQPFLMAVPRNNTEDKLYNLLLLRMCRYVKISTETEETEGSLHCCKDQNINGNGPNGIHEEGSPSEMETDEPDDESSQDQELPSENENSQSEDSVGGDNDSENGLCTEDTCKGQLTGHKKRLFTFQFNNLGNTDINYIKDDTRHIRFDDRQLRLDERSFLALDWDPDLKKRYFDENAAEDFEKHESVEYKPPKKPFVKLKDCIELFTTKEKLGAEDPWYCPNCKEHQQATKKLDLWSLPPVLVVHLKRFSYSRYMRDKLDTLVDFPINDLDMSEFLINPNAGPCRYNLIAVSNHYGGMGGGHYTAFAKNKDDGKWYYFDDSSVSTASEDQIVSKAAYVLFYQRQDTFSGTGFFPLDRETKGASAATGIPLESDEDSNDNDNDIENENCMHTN
How it was run: as §1

USP16 = USP16 (UniProt Q9Y5T5)
How it was run: as §1

Sequence of USP16 (Q9Y5T5 whole entry, looked up): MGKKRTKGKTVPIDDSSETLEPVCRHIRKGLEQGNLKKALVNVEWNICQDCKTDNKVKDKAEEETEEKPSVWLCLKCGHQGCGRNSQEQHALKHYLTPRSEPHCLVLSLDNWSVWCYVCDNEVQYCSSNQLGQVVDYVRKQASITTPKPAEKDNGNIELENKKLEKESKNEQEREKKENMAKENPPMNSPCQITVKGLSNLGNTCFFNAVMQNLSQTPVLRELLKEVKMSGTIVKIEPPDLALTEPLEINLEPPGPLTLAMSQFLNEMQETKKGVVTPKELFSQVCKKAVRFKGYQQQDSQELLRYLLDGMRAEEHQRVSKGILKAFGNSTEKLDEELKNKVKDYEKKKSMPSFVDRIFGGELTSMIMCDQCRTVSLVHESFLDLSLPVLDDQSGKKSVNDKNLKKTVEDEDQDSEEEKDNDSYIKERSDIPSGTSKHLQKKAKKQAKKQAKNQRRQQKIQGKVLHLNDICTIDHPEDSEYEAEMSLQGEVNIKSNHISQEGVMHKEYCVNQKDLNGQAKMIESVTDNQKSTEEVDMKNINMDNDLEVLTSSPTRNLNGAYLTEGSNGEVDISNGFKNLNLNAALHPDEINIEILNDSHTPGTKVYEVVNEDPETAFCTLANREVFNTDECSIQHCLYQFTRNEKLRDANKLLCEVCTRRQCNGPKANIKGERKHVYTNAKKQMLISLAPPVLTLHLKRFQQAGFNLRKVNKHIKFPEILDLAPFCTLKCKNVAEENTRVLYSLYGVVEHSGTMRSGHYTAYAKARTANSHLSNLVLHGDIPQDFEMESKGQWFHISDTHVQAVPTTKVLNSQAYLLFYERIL
Sequence of USP10 (Q14694 whole entry): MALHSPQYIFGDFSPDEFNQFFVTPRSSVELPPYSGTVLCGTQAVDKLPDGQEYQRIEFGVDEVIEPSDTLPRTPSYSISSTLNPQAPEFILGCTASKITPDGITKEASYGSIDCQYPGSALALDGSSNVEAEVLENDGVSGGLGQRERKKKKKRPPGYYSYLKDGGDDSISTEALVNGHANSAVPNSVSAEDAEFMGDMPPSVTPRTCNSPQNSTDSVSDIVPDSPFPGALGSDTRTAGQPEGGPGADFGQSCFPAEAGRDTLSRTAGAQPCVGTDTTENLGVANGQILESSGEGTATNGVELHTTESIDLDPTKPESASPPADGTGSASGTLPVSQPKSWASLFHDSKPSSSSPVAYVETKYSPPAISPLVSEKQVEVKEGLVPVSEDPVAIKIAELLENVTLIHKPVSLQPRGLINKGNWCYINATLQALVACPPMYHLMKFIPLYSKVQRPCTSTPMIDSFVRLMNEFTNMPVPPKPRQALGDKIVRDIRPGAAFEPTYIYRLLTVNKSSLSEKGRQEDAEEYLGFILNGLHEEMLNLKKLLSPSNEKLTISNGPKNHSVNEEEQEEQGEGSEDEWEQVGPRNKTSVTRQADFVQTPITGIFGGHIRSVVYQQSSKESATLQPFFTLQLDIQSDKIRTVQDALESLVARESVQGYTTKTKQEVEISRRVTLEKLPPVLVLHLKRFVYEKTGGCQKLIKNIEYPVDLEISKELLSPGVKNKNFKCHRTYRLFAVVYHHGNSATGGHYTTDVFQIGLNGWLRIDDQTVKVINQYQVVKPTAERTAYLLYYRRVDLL
Sequence of UCHL1 (P09936 whole entry, looked up): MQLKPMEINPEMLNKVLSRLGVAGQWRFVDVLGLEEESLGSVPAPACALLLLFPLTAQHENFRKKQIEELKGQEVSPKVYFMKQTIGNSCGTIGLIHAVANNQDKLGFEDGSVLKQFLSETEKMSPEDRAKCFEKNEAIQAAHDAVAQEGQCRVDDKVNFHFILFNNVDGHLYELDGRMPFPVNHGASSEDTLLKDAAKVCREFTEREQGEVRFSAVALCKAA

## CNC(=O)C1(NC(=O)CCl)CCCCC1
OTUD6B
  log2 ratio of Biotin-Ahx-Ub-VS probe labelling: -0.206
OTUD7B
  log2 ratio of Biotin-Ahx-Ub-VS probe labelling: -0.687
PRPF8
  log2 ratio of Biotin-Ahx-Ub-VS probe labelling: -0.213
PSMD7
  log2 ratio of Biotin-Ahx-Ub-VS probe labelling: -0.128
UCHL1
  log2 ratio of Biotin-Ahx-Ub-VS probe labelling: -1.81 (active)
UCHL3
  log2 ratio of Biotin-Ahx-Ub-VS probe labelling: 0.248
UCHL5
  log2 ratio of Biotin-Ahx-Ub-VS probe labelling: -0.358
USP10
  log2 ratio of Biotin-Ahx-Ub-VS probe labelling: -0.0869
USP15
  log2 ratio of Biotin-Ahx-Ub-VS probe labelling: 0.0503
USP16
  log2 ratio of Biotin-Ahx-Ub-VS probe labelling: 0.154
